Reference: paper PMC7862700, “An all-to-all approach to the identification of sequence-specific readers for epigenetic DNA modifications on cytosine”

Columns and labels:
Experiment in all cases: DAPPL (digital affinity profiling via proximity ligation, sequencing); 10 mM Tris-HCl pH 7.5, 50 mM NaCl, 1 mM DTT, 4% glycerol, room temperature, 30 min; GST-TFs on glutathione beads, 16-mer random dsDNA library, 0.1% formaldehyde crosslink after washing; high values mean tight binding
FLI1 = target: T1, FLI1 (Homo sapiens, UniProt Q01543 1-452); conditions: protein: recombinant; tags: N-terminal GST; dsDNA, one strand shown
T1 sequence: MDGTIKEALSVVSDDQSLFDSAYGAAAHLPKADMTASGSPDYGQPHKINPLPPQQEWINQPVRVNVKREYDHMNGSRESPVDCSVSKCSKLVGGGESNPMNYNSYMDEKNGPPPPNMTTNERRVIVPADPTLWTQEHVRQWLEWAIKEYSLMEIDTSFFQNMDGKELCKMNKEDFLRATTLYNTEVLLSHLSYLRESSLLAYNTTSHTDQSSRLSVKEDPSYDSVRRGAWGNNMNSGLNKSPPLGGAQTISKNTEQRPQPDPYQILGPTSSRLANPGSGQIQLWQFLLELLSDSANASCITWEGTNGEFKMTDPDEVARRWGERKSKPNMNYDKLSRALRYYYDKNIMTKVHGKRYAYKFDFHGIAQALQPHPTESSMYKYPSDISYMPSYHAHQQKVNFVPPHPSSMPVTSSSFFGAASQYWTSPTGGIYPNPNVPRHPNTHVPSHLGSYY
Procedure, shortened: (§1)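 Human transcription factors fused to GST were expressed in yeast, captured on glutathione beads, given DNA barcodes and pooled with a GST-only negative control. Pools were incubated with 200 nmole of a 16-mer random double-stranded DNA library in Tris/NaCl/DTT/glycerol buffer at room temperature for 30 min. They were then washed, crosslinked with 0.1% formaldehyde, proximity-ligated (BsaI/T4 ligase, 1 h, 37 °C), PCR-amplified and sequenced on an Illumina NextSeq500. Binding signal is each 6-mer's read frequency for a factor divided by its frequency for the GST control.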

ELK1 = target: T2, ELK1 (Homo sapiens, UniProt P19419 1-428); conditions: protein: recombinant; tags: N-terminal GST; dsDNA, one strand shown
T2 sequence: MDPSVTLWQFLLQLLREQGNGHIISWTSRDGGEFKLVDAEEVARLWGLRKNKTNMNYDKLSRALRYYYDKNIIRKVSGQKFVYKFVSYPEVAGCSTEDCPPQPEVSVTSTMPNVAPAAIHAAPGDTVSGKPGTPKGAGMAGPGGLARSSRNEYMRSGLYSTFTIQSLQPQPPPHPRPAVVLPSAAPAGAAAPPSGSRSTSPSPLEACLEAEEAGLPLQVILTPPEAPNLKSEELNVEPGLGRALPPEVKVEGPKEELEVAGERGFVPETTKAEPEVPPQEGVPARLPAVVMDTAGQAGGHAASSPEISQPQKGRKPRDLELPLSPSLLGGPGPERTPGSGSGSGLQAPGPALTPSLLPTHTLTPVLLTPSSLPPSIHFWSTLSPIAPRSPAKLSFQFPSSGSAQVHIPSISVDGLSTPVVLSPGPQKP
Procedure, shortened: as §1

GABPA = target: T3, GABPA (Homo sapiens, UniProt Q06546 1-454); conditions: protein: recombinant; tags: N-terminal GST; dsDNA, one strand shown
T3 sequence: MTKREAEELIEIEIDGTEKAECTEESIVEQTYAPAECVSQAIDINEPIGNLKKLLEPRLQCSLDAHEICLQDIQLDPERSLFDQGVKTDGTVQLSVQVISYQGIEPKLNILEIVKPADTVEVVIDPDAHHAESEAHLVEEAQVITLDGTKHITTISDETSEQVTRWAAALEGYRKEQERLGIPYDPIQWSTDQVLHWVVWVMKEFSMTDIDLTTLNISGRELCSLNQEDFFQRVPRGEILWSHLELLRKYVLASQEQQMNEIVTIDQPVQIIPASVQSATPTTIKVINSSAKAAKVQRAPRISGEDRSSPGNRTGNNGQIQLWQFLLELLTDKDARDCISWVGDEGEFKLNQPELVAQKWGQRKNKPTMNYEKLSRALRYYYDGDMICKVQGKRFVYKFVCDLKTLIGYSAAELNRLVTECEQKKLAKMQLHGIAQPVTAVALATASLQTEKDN
Procedure, shortened: as §1

ERG = target: T4, ERG (Homo sapiens, UniProt P11308 1-479); conditions: protein: recombinant; tags: N-terminal GST; dsDNA, one strand shown
T4 sequence: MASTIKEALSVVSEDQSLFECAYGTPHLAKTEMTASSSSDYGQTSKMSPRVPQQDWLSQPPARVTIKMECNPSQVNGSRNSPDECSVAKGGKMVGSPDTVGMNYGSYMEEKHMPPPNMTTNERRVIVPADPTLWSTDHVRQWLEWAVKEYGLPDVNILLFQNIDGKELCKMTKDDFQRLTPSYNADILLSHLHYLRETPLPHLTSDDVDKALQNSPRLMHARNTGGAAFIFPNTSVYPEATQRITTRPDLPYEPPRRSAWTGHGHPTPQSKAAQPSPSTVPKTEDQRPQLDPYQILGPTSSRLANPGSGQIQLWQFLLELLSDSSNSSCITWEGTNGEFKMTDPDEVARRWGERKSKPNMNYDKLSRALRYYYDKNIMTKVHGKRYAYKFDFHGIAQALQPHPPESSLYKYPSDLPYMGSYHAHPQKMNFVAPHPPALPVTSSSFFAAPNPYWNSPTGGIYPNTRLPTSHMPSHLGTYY
Procedure, shortened: as §1

ELF1 = ELF1 (Homo sapiens, UniProt P32519 1-619); conditions: protein: recombinant; tags: N-terminal GST; dsDNA, one strand shown
Procedure, shortened: as §1

EHF = target: T5, EHF (Homo sapiens, UniProt Q9NZC4 1-300); conditions: protein: recombinant; tags: N-terminal GST; dsDNA, one strand shown
T5 sequence: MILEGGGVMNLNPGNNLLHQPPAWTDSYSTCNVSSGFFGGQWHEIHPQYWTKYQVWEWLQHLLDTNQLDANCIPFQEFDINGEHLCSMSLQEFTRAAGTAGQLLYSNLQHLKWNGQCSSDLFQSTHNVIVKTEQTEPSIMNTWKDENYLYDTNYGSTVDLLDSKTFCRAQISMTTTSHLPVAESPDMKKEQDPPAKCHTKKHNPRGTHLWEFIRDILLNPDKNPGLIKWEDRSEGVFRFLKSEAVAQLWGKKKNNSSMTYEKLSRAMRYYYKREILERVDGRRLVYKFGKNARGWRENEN
Procedure, shortened: as §1

SPI1 = SPI1 (Homo sapiens, UniProt P17947 1-270); conditions: protein: recombinant; tags: N-terminal GST; dsDNA, one strand shown
Procedure, shortened: as §1

SPIB = SPIB (Homo sapiens, UniProt Q01892 1-262); conditions: protein: recombinant; tags: N-terminal GST; dsDNA, one strand shown
Procedure, shortened: as §1

ELK3 = target: T6, ELK3 (Homo sapiens, UniProt P41970 1-407); conditions: protein: recombinant; tags: N-terminal GST; dsDNA, one strand shown
T6 sequence: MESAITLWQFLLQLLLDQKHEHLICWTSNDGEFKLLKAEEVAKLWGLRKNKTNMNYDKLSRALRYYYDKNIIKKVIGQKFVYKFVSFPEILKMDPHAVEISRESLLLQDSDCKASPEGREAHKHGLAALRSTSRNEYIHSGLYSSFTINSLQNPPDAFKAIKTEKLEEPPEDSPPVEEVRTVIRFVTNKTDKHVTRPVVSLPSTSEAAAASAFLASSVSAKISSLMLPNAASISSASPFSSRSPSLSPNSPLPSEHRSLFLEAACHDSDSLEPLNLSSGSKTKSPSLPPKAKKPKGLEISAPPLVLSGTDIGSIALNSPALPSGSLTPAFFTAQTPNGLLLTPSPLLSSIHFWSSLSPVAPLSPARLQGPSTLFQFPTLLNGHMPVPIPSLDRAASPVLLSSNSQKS
Procedure, shortened: as §1

FEV = target: T7, FEV (Homo sapiens, UniProt Q99581 1-238); conditions: protein: recombinant; tags: N-terminal GST; dsDNA, one strand shown
T7 sequence: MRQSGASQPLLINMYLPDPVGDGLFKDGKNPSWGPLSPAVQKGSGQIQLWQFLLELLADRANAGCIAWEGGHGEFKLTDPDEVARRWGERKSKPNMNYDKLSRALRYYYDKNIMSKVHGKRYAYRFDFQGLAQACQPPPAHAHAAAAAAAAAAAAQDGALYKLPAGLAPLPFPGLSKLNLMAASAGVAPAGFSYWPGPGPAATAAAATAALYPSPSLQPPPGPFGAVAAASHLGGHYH
Procedure, shortened: as §1

ETV5 = ETV5 (Homo sapiens, UniProt P41161 1-510); conditions: protein: recombinant; tags: N-terminal GST; dsDNA, one strand shown
Procedure, shortened: as §1

HSF1 = HSF1 (Homo sapiens, UniProt Q00613 1-529); conditions: protein: recombinant; tags: N-terminal GST; chain copies: 3; dsDNA, one strand shown
Procedure, shortened: as §1

SPIC = target: T8, SPIC (Homo sapiens, UniProt Q8N5J4 1-248); conditions: protein: recombinant; tags: N-terminal GST; dsDNA, one strand shown
T8 sequence: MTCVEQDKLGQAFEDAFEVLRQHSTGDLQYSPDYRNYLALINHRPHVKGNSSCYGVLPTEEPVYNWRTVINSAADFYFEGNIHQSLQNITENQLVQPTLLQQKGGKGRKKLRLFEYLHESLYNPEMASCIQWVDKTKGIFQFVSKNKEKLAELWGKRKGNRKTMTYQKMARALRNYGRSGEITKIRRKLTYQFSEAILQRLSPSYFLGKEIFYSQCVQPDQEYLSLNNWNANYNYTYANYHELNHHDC
Procedure, shortened: as §1

ELF4 = ELF4 (Homo sapiens, UniProt Q99607 1-663); conditions: protein: recombinant; tags: N-terminal GST; dsDNA, one strand shown
Procedure, shortened: as §1

ELK4 = target: T9, ELK4 (Homo sapiens, UniProt P28324-2 1-405); conditions: protein: recombinant; tags: N-terminal GST; dsDNA, one strand shown
T9 sequence: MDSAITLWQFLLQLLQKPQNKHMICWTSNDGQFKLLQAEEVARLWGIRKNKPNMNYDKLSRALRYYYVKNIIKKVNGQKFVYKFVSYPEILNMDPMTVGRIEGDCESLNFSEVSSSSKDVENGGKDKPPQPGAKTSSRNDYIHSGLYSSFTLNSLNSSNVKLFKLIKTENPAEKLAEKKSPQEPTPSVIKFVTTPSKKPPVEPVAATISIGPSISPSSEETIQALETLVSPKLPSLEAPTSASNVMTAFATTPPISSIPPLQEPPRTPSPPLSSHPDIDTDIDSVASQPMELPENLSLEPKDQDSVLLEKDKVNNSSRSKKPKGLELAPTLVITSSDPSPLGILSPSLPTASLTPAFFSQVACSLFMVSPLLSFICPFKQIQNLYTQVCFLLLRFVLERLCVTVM
Procedure, shortened: as §1

ETV2 = target: T10, ETV2 (Homo sapiens, UniProt O00321 1-342); conditions: protein: recombinant; tags: N-terminal GST; dsDNA, one strand shown
T10 sequence: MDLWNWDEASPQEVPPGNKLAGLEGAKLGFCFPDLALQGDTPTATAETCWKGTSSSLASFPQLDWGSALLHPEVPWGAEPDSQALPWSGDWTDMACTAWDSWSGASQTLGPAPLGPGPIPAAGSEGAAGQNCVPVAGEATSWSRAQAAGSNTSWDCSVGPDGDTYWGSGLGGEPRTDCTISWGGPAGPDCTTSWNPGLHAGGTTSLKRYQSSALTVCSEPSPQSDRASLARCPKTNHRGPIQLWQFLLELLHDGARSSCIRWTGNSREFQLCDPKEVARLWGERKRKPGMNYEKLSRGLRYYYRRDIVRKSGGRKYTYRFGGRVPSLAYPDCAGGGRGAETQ
Procedure, shortened: as §1

ELF3 = target: T11, ELF3 (Homo sapiens, UniProt P78545 1-371); conditions: protein: recombinant; tags: N-terminal GST; dsDNA, one strand shown
T11 sequence: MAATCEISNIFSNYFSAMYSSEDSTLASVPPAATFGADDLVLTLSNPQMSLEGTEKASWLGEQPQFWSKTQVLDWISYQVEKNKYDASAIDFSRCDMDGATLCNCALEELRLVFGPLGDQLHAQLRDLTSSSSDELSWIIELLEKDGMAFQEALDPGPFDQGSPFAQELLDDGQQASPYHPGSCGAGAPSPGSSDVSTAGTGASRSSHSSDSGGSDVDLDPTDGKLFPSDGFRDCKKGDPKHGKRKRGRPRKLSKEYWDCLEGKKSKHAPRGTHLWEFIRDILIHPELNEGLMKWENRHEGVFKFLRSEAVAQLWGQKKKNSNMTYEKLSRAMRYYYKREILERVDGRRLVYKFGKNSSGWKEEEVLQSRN
Procedure, shortened: as §1

CRX = CRX (Homo sapiens, UniProt O43186 1-299); conditions: protein: recombinant; tags: N-terminal GST; dsDNA, one strand shown
Procedure, shortened: as §1

ETV1 = ETV1 (Homo sapiens, UniProt P50549 1-477); conditions: protein: recombinant; tags: N-terminal GST; dsDNA, one strand shown
Procedure, shortened: as §1

ELF4, sequence (Q99607 whole entry): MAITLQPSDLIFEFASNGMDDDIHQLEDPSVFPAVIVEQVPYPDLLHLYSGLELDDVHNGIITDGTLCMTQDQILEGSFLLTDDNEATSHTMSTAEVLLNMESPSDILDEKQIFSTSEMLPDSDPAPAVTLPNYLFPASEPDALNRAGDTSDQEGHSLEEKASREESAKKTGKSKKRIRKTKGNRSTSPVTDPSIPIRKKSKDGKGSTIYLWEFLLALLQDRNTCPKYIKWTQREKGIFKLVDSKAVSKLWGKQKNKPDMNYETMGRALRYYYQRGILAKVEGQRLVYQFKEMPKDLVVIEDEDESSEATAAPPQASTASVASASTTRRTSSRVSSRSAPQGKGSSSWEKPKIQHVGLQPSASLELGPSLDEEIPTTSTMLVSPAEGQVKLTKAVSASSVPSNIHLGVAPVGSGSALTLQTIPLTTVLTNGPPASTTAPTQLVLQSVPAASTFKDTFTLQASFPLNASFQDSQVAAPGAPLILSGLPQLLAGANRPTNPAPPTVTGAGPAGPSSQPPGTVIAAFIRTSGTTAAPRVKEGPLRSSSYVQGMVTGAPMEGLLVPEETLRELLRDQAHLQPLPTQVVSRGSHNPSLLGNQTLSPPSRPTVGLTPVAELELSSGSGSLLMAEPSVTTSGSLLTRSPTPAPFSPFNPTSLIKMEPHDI
CRX, sequence (O43186 whole entry): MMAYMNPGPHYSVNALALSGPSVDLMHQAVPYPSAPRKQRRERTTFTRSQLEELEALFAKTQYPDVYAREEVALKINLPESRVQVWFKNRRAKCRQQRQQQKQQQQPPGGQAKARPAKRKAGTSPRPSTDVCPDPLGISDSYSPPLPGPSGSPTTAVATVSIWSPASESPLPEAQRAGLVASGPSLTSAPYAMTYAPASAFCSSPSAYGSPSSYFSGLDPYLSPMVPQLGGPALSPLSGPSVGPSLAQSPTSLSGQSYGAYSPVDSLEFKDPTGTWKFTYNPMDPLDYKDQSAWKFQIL
ETV5, sequence (P41161 whole entry): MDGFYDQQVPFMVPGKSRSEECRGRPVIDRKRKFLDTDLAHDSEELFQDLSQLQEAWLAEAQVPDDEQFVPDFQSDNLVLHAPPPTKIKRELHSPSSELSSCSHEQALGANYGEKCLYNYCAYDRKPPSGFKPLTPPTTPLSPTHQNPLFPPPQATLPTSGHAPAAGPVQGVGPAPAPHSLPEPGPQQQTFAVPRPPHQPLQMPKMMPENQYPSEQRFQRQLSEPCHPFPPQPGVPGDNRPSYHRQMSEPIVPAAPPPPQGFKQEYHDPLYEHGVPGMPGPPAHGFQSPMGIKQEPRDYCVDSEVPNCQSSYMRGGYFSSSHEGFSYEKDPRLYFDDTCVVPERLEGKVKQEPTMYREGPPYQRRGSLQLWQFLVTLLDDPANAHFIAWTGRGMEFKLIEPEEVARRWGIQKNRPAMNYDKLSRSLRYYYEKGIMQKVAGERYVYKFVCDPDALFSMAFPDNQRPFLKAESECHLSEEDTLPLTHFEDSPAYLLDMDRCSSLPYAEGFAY
ETV1, sequence (P50549 whole entry): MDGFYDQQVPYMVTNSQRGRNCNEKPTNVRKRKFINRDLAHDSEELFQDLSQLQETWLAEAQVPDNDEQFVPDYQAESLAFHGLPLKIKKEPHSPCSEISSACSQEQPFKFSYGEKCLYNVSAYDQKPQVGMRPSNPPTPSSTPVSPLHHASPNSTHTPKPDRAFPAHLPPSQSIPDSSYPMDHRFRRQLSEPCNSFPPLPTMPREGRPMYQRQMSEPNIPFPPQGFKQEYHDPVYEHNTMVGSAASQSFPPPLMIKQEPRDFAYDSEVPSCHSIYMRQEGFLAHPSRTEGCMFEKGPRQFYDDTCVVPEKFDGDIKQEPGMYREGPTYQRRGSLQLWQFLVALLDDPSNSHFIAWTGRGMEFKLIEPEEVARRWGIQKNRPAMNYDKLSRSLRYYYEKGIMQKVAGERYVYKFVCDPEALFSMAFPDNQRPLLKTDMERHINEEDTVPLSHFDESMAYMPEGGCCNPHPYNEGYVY
ELF1, sequence (P32519 whole entry): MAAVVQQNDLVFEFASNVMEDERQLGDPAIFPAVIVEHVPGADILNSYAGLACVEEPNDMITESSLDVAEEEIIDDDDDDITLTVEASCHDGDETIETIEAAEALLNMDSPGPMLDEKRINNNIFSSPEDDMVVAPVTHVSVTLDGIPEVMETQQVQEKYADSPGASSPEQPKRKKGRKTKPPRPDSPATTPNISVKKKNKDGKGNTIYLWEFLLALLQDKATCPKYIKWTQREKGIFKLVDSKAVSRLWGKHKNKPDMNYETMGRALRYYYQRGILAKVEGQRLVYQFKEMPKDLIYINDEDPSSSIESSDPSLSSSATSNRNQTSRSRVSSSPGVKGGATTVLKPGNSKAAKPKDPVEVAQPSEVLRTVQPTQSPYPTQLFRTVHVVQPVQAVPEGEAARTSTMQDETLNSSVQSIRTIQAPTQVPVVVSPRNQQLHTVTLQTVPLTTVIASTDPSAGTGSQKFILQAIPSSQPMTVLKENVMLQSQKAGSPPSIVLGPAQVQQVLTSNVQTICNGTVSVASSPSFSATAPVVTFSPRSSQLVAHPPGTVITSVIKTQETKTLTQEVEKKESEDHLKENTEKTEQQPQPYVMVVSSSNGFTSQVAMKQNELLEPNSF
HSF1, sequence (Q00613 whole entry): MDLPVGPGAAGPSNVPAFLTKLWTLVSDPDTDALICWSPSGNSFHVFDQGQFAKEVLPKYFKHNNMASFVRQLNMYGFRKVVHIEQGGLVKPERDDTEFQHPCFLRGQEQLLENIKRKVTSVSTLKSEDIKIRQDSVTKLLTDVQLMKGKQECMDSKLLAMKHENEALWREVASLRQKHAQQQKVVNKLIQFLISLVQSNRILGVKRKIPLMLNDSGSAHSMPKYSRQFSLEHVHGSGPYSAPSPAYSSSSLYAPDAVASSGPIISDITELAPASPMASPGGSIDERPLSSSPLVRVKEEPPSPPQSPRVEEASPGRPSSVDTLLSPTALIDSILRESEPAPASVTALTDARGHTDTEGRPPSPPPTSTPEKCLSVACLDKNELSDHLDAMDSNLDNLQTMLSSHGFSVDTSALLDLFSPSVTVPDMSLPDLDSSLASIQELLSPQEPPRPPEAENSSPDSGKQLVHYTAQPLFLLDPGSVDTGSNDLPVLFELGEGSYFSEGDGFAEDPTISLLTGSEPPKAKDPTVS
SPIB, sequence (Q01892 whole entry): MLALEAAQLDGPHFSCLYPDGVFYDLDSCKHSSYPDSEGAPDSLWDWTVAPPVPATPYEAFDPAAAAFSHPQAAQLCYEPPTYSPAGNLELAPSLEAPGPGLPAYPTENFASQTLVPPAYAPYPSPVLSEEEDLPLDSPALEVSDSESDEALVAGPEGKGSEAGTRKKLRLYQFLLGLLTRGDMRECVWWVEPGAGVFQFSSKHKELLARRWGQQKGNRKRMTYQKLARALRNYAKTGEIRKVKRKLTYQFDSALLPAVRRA

Sequence: GACTTC
- binding signal (FLI1): 2.39 fold enrichment (6-mer frequency, TF over GST control)
- binding signal (ELK1): 2.65 fold enrichment (6-mer frequency, TF over GST control)
- binding signal (GABPA): 2.3 fold enrichment (6-mer frequency, TF over GST control)
- binding signal (ERG): 2.84 fold enrichment (6-mer frequency, TF over GST control)
- binding signal (ELF1): 2.36 fold enrichment (6-mer frequency, TF over GST control)
- binding signal (EHF): 2.51 fold enrichment (6-mer frequency, TF over GST control)
- binding signal (SPI1): 3.04 fold enrichment (6-mer frequency, TF over GST control)
- binding signal (SPIB): 2.51 fold enrichment (6-mer frequency, TF over GST control)
- binding signal (ELK3): 2.61 fold enrichment (6-mer frequency, TF over GST control)
- binding signal (FEV): 3.36 fold enrichment (6-mer frequency, TF over GST control)
- binding signal (ETV5): 2.51 fold enrichment (6-mer frequency, TF over GST control)
- binding signal (HSF1): 1.23 fold enrichment (6-mer frequency, TF over GST control)
- binding signal (SPIC): 2.23 fold enrichment (6-mer frequency, TF over GST control)
- binding signal (ELF4): 2.28 fold enrichment (6-mer frequency, TF over GST control)
- binding signal (ELK4): 2.22 fold enrichment (6-mer frequency, TF over GST control)
- binding signal (ETV2): 2.35 fold enrichment (6-mer frequency, TF over GST control)
- binding signal (ELF3): 2.29 fold enrichment (6-mer frequency, TF over GST control)
- binding signal (CRX): 1.12 fold enrichment (6-mer frequency, TF over GST control)
- binding signal (ETV1): 2.56 fold enrichment (6-mer frequency, TF over GST control)
